# In ChEMBL document CHEMBL1157539, “Thousands of chemical starting points for antimalarial lead identification” (Nature, 2010):
# Experiments:
# Format in all cases: functional
# Plasmodium falciparum [1] = test: GSK_TCMDC: Inhibition of Plasmodium falciparum 3D7 in whole red blood cells, using parasite LDH activity as an index of growth. Test compounds present at 2uM
# Plasmodium falciparum [2] = test: GSK_TCMDC: Inhibition of Plasmodium falciparum Dd2 in whole red blood cells, using parasite LDH activity as an index of growth. Test compounds present at 2uM
# HepG2 = test: GSK_TCMDC: Percent inhibition of human HepG2 cell line. Test compounds present at 10uM.
Compound,Inhibition (Plasmodium falciparum [1]),Inhibition (Plasmodium falciparum [2]),Inhibition (HepG2)
CC1CN(Cc2ccc(-c3cccc(-c4nc5cc(F)ccc5[nH]4)c3)cc2)CC(C)O1.O=C(O)C(F)(F)F (stereo not drawn),93%,20%,28%
CC(=O)O.COc1ccc(CNc2ccc3nc(N)nc(N)c3c2)cc1,99%,84%,39%
Br.CCc1cccc(OCCCON2C(=N)N=C(N)NC2(C)C)c1,95%,94%,63%
CCCCCN1CCCC1CNS(=O)(=O)c1cccc(C(=O)Nc2cccc(C(F)(F)F)c2)c1.O=C(O)C(F)(F)F (stereo not drawn),96%,12%,15%
Cc1cc(-c2ccc(S(=O)(=O)Nc3cc4c(cc3OC(C)C)CCN(C)CC4)cc2)ccc1Cl.Cl,90%,19%,33%
CN(C)CCN(Cc1ccccc1-c1ccc(CNCCc2ccccc2)cc1)C(=O)c1ccccc1.O=C(O)C(F)(F)F,95%,97%,81%
CC(C)c1ccc(-c2noc(SCC(=O)N3CCCCC3C)n2)cc1 (stereo not drawn),92%,92%,21%
Cl.c1ccc(C(c2cccs2)N2CCN(Cc3ccc(OCCCN4CCCCC4)cc3)CC2)cc1 (stereo not drawn),91%,14%,41%
c1ccc(CN2CCC(NCc3cccc(-c4cncc5ccccc45)c3)CC2)cc1,92%,11%,29%
Cc1sc(N2CCN(C)CC2)nc1C(=O)Nc1ccc(F)cc1C(F)(F)F.O=C(O)C(F)(F)F,92%,63%,7%
CS(=O)(=O)O.FC(F)(F)COc1c(CCNCCCCNCCc2ccc3ccccc3c2OCC(F)(F)F)ccc2ccccc12,100%,97%,99%
